Results reported in PubChem BioAssay AID1159580 (chemical genetic matrix, 2015).
Out of some 5,500 compounds screened, about 2,000 (36%) were called active. Inconclusive results (about 18%) are left out. Cut-off read from the data, not from the text of the source: active = normalized growth mostly below about 0.91 (no sharp cut-off); inconclusive = no clear call, values can overlap the other calls; inactive = mostly above about 0.92. The list shows a part of the results.

Assay: chemical genetic growth profiling, strain panel (AID 1159580);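 note: tested at 20 µM; growth read once vehicle control cultures reached saturation at 30 °C; 1 = growth at the plate median or of vehicle wells; lower values mean less growth of the strain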
Details: S. cerevisiae deletion strains, growth OD

Measured: normalized growth

COc1ccc(-c2cc(=O)c3c(O)cc(O)c(-c4cc(-c5cc(=O)c6c(O)cc(O)cc6o5)ccc4OC)c3o2)cc1
inactive: locus YAL021C, strain ccr4, stronger effect = lower value 1 | locus YAL026C, strain drs2, stronger effect = lower value 1.01 | locus YAL030W, strain snc1, stronger effect = lower value 0.997 | locus YBL061C, strain skt5, stronger effect = lower value 1.01 | locus YBR009C, strain hhf1, stronger effect = lower value 1.01 | locus YBR021W, strain FUR4, stronger effect = lower value 1.03 | locus YBR023C, strain chs3, stronger effect = lower value 1 | locus YBR171W, strain sec66, stronger effect = lower value 1.02 | locus YBR229C, strain ROT2, stronger effect = lower value 0.998 | locus YBR231C, strain swc5, stronger effect = lower value 1.01 | locus YBR279W, strain paf1, stronger effect = lower value 1.01 | locus YCL011C, strain gbp2, stronger effect = lower value 1 | locus YCL016C, strain dcc1, stronger effect = lower value 1 | locus YCL029C, strain bik1, stronger effect = lower value 1.01 | locus YCL061C, strain MRC1, stronger effect = lower value 1.01 | locus YCL069W, strain vba3, stronger effect = lower value 1.01 | locus YCR088W, strain abp1, stronger effect = lower value 1.02 | locus YDL005C, strain med2, stronger effect = lower value 1.01 | locus YDL035C, strain GPR1, stronger effect = lower value 1.03 | locus YDL040C, strain nat1, stronger effect = lower value 1.01 | locus YDL074C, strain BRE1, stronger effect = lower value 1.05 | locus YDL101C, strain DUN1, stronger effect = lower value 1.01 | locus YDL185W, strain tfp1, stronger effect = lower value 0.997 | locus YDL192W, strain arf1, stronger effect = lower value 1 | locus YDR001C, strain nth1, stronger effect = lower value 1.02 | locus YDR069C, strain doa4, stronger effect = lower value 0.95 | locus YDR101C, strain arx1, stronger effect = lower value 1.02 | locus YDR137W, strain rgp1, stronger effect = lower value 0.997 | locus YDR159W, strain sac3, stronger effect = lower value 1.03 | locus YDR162C, strain NBP2, stronger effect = lower value 0.993 | locus YDR195W, strain ref2 0.993 | locus YDR297W, strain sur2, stronger effect = lower value 0.998 | locus YDR318W, strain mcm21, stronger effect = lower value 1 | locus YDR334W, strain swr1, stronger effect = lower value 0.992 | locus YDR335W, strain msn5, stronger effect = lower value 1.01 | locus YDR388W, stronger effect = lower value 1 | locus YDR392W, strain spt3, stronger effect = lower value 0.998 | locus YDR502C, strain sam2, stronger effect = lower value 1.02 | locus YEL003W, strain gim4, stronger effect = lower value 1 | locus YEL037C, strain rad23, stronger effect = lower value 1.02 | locus YEL061C, strain CIN8 (second series), stronger effect = lower value 1.01 | locus YEL061C, strain CIN8, stronger effect = lower value 1.01 | locus YER015W, strain faa2, stronger effect = lower value 1.01 | locus YER016W, strain bim1, stronger effect = lower value 1.01 | locus YER110C, stronger effect = lower value 1.02 | locus YER111C, strain swi4, stronger effect = lower value 1.03 | locus YER155C, strain BEM2 (second series), stronger effect = lower value 0.995 | locus YER155C, strain BEM2, stronger effect = lower value 1.01 | locus YER167W, strain BCK2, stronger effect = lower value 1.02 | locus YFR010W, strain ubp6, stronger effect = lower value 0.965 | locus YGL078C, strain dbp3, stronger effect = lower value 1.01 | locus YGL167C, strain pmr1, stronger effect = lower value 1.01 | locus YGL173C, strain kem1, stronger effect = lower value 1 | locus YGL227W, strain vid30, stronger effect = lower value 1.02 | locus YGL240W, strain doc1, stronger effect = lower value 1.02 | locus YGL248W, strain PDE1, stronger effect = lower value 0.986 | locus YGL253W, strain hxk2, stronger effect = lower value 1.01 | locus YGR078C, strain PAC10, stronger effect = lower value 1.03 | locus YGR135W, strain pre9, stronger effect = lower value 0.997 | locus YGR252W, strain gcn5, stronger effect = lower value 0.995 | locus YHR013C, strain ard1, stronger effect = lower value 0.993 | locus YHR027C, strain rpn1, stronger effect = lower value 1.01 | locus YHR030C, strain SLT2, stronger effect = lower value 1.02 | locus YHR079C, strain IRE1 (second series), stronger effect = lower value 1.01 | locus YHR094C, strain hxt1, stronger effect = lower value 1.01 | locus YHR129C, strain ARP1, stronger effect = lower value 1.01 | locus YHR142W, strain chs7, stronger effect = lower value 0.998 | locus YHR200W, strain rpn10, stronger effect = lower value 1.01 | locus YIL066C, strain RNR3, stronger effect = lower value 0.993 | locus YIL073C, strain SPO22, stronger effect = lower value 1.03 | locus YIL125W, strain kgd1, stronger effect = lower value 1.01 | locus YIR030C, strain dcg1, stronger effect = lower value 1.01 | locus YJL092W, strain hpr5, stronger effect = lower value 1.02 | locus YJL095W, strain BCK1 (second series), stronger effect = lower value 1.01 | locus YJL095W, strain BCK1, stronger effect = lower value 1.08 | locus YJL115W, strain asf1, stronger effect = lower value 1.01 | locus YJL129C, strain trk1, stronger effect = lower value 1.04 | locus YJL134W, strain LCB3, stronger effect = lower value 1.02 | locus YJL154C, strain vps35, stronger effect = lower value 1.01 | locus YJL164C, strain tpk1, stronger effect = lower value 0.987 | locus YJL166W, strain qcr8, stronger effect = lower value 0.997 | locus YJL168C, strain set2, stronger effect = lower value 1.01 | locus YJL187C, strain SWE1 (second series), stronger effect = lower value 0.993 | locus YJL187C, strain SWE1, stronger effect = lower value 0.99 | locus YJR043C, strain POL32, stronger effect = lower value 1.01 | locus YJR075W, strain HOC1, stronger effect = lower value 1.04 | locus YKL009W, strain mrt4, stronger effect = lower value 1.03 | locus YKL068W, stronger effect = lower value 1.01 | locus YKL085W, strain MDH1 (second series), stronger effect = lower value 1.06 | locus YKL085W, strain MDH1, stronger effect = lower value 1.06 | locus YKL160W, strain elf1, stronger effect = lower value 0.998 | locus YKR001C, strain vps1, stronger effect = lower value 1.01 | locus YKR026C, strain gcn3, stronger effect = lower value 0.998 | locus YKR091W, strain srl3, stronger effect = lower value 1.01 | locus YLL001W, strain dnm1, stronger effect = lower value 1.02 | locus YLL026W, stronger effect = lower value 1.02 | locus YLL041C, strain sdh2, stronger effect = lower value 0.995 | locus YLR027C, strain aat2, stronger effect = lower value 1 | locus YLR039C, strain RIC1, stronger effect = lower value 1.16 | locus YLR058C, strain SHM2, stronger effect = lower value 1 | locus YLR102C, strain apc9, stronger effect = lower value 1.01 | locus YLR221C, strain rsa3, stronger effect = lower value 0.999 | locus YLR258W, strain gsy2, stronger effect = lower value 1.01 | locus YLR262C, strain YPT6 (second series), stronger effect = lower value 1.02 | locus YLR262C, strain YPT6, stronger effect = lower value 1.24 | locus YLR268W, strain sec22, stronger effect = lower value 0.985 | locus YLR320W, strain mms22, stronger effect = lower value 1.01 | locus YLR330W, strain CHS5, stronger effect = lower value 1.03 | locus YLR342W, strain FKS1 (second series), stronger effect = lower value 1.02 | locus YLR342W, strain FKS1, stronger effect = lower value 0.978 | locus YLR357W, strain rsc2, stronger effect = lower value 0.973 | locus YLR370C, strain arc18, stronger effect = lower value 0.997 | locus YLR371W, strain rom2, stronger effect = lower value 1 | locus YLR384C, strain iki3, stronger effect = lower value 1.02 | locus YLR418C, strain cdc73, stronger effect = lower value 1.04 | locus YML016C, strain PPZ1, stronger effect = lower value 0.999 | locus YML032C, strain rad52, stronger effect = lower value 1.01 | locus YML120C, strain ndi1, stronger effect = lower value 1.03 | locus YML124C, strain tub3, stronger effect = lower value 1.01 | locus YMR058W, strain fet3, stronger effect = lower value 0.99 | locus YMR078C, strain ctf18, stronger effect = lower value 1.02 | locus YMR125W, strain sto1, stronger effect = lower value 1.02 | locus YMR129W, stronger effect = lower value 1.01 | locus YMR205C, strain PFK2, stronger effect = lower value 1.02 | locus YMR223W, strain ubp8, stronger effect = lower value 1.01 | locus YMR231W, strain pep5, stronger effect = lower value 1 | locus YMR263W, strain SAP30, stronger effect = lower value 1.03 | locus YMR307W, strain GAS1, stronger effect = lower value 1.13 | locus YNL067W, strain RPL9B, stronger effect = lower value 1.02 | locus YNL071W, strain lat1, stronger effect = lower value 1.01 | locus YNL128W, strain TEP1, stronger effect = lower value 1.03 | locus YNL153C, strain GIM3, stronger effect = lower value 0.98 | locus YNL209W, strain ssb2, stronger effect = lower value 1.01 | locus YNL233W, strain BNI4, stronger effect = lower value 1.04 | locus YNL248C, strain rpa49, stronger effect = lower value 1 | locus YNL250W, strain rad50, stronger effect = lower value 1.01 | locus YNL271C, strain bni1, stronger effect = lower value 1.01 | locus YNL298W, strain CLA4, stronger effect = lower value 1.01 | locus YNL307C, strain MCK1, stronger effect = lower value 1.02 | locus YNL322C, strain KRE1 (second series), stronger effect = lower value 1.02 | locus YNL322C, strain KRE1, stronger effect = lower value 1.01 | locus YNR049C, strain mso1, stronger effect = lower value 1.01 | locus YNR052C, strain pop2, stronger effect = lower value 1.01 | locus YOL006C, strain TOP1, stronger effect = lower value 1.16 | locus YOL012C, strain htz1 0.762 | locus YOL147C, strain pex11, stronger effect = lower value 1.02 | locus YOR001W, strain rrp6, stronger effect = lower value 0.993 | locus YOR061W, strain CKA2, stronger effect = lower value 1 | locus YOR069W, strain VPS5, stronger effect = lower value 1.01 | locus YOR070C, strain gyp1, stronger effect = lower value 1 | locus YOR080W, strain dia2, stronger effect = lower value 1.02 | locus YOR083W, strain WHI5, stronger effect = lower value 1 | locus YOR106W, strain vam3, stronger effect = lower value 0.973 | locus YOR136W, strain idh2, stronger effect = lower value 1.02 | locus YOR144C, strain elg1, stronger effect = lower value 1.01 | locus YOR184W, strain ser1, stronger effect = lower value 1.02 | locus YOR265W, strain rbl2, stronger effect = lower value 1 | locus YOR270C, strain vph1, stronger effect = lower value 0.998 | locus YOR290C, strain snf2, stronger effect = lower value 0.981 | locus YOR316C, strain cot1, stronger effect = lower value 1.01 | locus YPL051W, strain arl3, stronger effect = lower value 0.968 | locus YPL078C, strain atp4, stronger effect = lower value 1.01 | locus YPL106C, strain sse1, stronger effect = lower value 0.983 | locus YPL240C, strain hsp82, stronger effect = lower value 1 | locus YPR119W, strain clb2, stronger effect = lower value 1.01 | locus YPR141C, strain kar3, stronger effect = lower value 1.01 | locus YPR163C, strain tif3, stronger effect = lower value 1.02 | locus YPR167C, strain met16, stronger effect = lower value 1.01 | strain wtn01, stronger effect = lower value 0.998
